According to PubChem BioAssay (NCATS):
Records with an inconclusive call do not appear. A number with no mark means an inactive call. The source made the active and inactive calls. Calls follow the shape of the dose curve; as a rule, active = well fitted cell-killing curve with a large enough effect; inconclusive = small, poorly fitted or top-dose-only effect; inactive = flat fitted curve, though single readings scatter.

Assay: Cellular viability qHTS for adrenocortical cancer (ACC) cell line SW-13 (AID 1963989); also: nearly all actives have a fitted effect of over 65% in size;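 as to activity (max response): cells grown in serum-free medium with ITS supplement; % is scaled to controls: 0 for no effect and ±100 for the full control effect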
Conditions: SW-13 ACC cells viability, CellTiter-Glo, 48 h; activity (max response): active compounds read low
Method in brief: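 48 h treatment, SW-13 in ITS/DMEM serum-free; doses up to 46 uM; readout CellTiter-Glo luminescence; curve fit four-parameter logistic.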
Potency is read from the fitted curve at half-maximal effect.

| SMILES | activity (max response) | Potency |
| --- | --- | --- |
| COc1c(C)c2c(c(O)c1C/C=C(\C)CCC(=O)O)C(=O)OC2 | -49% | – |
| CCn1c(N)c(C(=O)NC)c(=O)c2ccc(C#CC(C)(O)COC)nc21 (stereo not drawn) | 12.5% | – |
| COc1cc(Oc2ccnc3cc(OC)c(OC)cc23)ccc1NC(=O)NC(C)c1nccs1 (stereo not drawn) | 0.628% | – |
| C=CC(=O)Nc1cccc(Oc2nc(Nc3ccc(N4CCN(C)CC4)cc3OC)ncc2Cl)c1 | – | 8.91 µM (active) |
| O=C(/C=C/c1cccnc1)NCCCCC1CCN(C(=O)c2ccccc2)CC1 | – | 0.0126 µM (active) |
| C=CCNC1=C2CC(C)CC(OC)C(O)C(C)/C=C(\C)C(OC(N)=O)C(OC)/C=C/C=C(\C)C(=O)NC(=CC1=O)C2=O (stereo not drawn) | – | 3.16 µM (active) |

Assay: Cellular viability qHTS for adrenocortical cancer (ACC) cell line NCI-H295R (AID 1963990); also: nearly all actives have a fitted effect of over 60% in size
Conditions: CellTiter-Glo ATP luminescence, 48 h; series mostly up to 46.1 µM
Method in brief: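 Compound titrations (up to 46 uM final) are applied to NCI-H295R cultures for 48 h at 37C. Viable cell number is estimated by CellTiter-Glo signal, normalised to DMSO and doxorubicin controls.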

| SMILES | Potency |
| --- | --- |
| Cc1ccc2nc(NC(=O)CSc3nc4c(c(=O)n3-c3ccccc3)SCC4)sc2c1 | inactive |
| Cc1nc(N)sc1-c1ccnc(Nc2ccc(N3CCOCC3)cc2)n1 | inactive |
| CCc1nc(C(N)=O)c(Nc2ccc(N3CCC(N4CCN(C)CC4)CC3)c(OC)c2)nc1NC1CCOCC1 | 2.82 µM (active) |
| NC(=O)Nc1sc(-c2ccc(F)cc2)cc1C(N)=O | 25.1 µM (active) |
| CN1CCCC(n2nc(Cc3ccc(Cl)cc3)c3ccccc3c2=O)CC1 (stereo not drawn) | 18.4 µM (active) |
| Clc1cc(Cl)cc(CNc2ncncc2-c2ccc3c(c2)OCO3)c1 | 3.55 µM (active) |
| C=CC(=O)Nc1cccc(Oc2nc(Nc3ccc(N4CCN(C)CC4)cc3OC)ncc2Cl)c1 | 8.91 µM (active) |
